Reference: the supplement of paper PMC13380429

What was measured:
[1] = test system: Vero E6 infected with SARS-CoV-2; test: morphology score (similarity to uninfected cells); higher = more like uninfected cells; conditions: 24 h
[2] = test system: Vero E6 infected with SARS-CoV-2; test: SARS-CoV-2 infection rate relative to infected DMSO; higher = more infection, active = 60 or less; conditions: 24 h

Structure (SMILES)	morphology score [1]	SARS-CoV-2 infection rate [2]
Cn1cc(C(F)(F)F)nc1-c1ccc(OCC(O)CNCCOc2ccc(O)c(C(N)=O)c2)cc1 (stereo not drawn) (10 µM)	-0.123	112% (inactive)
Cc1cccc(C)c1NC(=O)c1ccccc1C(=O)O [ftaxilide] (10 µM)	-0.12	106% (inactive)
Cc1cnc(CNC(=O)c2c(=O)c3ccc(N4CCCN(C)CC4)nc3n3c2sc2ccccc23)cn1 (0.833333 µM)	0.0323	109% (inactive)
CN(C)CCCC(=O)Nc1ccc(C(=O)Nc2cccc(Nc3ncc(Cl)c(-c4c[nH]c5ccccc45)n3)c2)cc1 (10 µM)	0.132	101% (inactive)
CC(=O)NCC(=O)N[C@H](CCC(=O)O)C(=O)O [N-acetylglycyl-D-glutamic-acid] (10 µM)	0.127	98% (inactive)
COc1cc(N2CCC(N3CCN(C)CC3)CC2)ccc1Nc1ncc(Cl)c(Nc2ccccc2P(C)(C)=O)n1 [brigatinib] (0.833333 µM)	-0.178	105% (inactive)
N=C(N)NCCC[C@@H](NC(=O)[C@@H]1CCCN1C(=O)[C@@H]1CSSCCC(=O)N[C@@H](Cc2ccc(O)cc2)C(=O)N[C@@H](Cc2ccccc2)C(=O)N[C@@H](CCC(N)=O)C(=O)N[C@@H](CC(N)=O)C(=O)N1)C(=O)NCC(N)=O [desmopressin-acetate] (10 µM)	0.0379	97.5% (inactive)
CCN(CCNC(=O)Nc1ccccc1Br)c1cccc(C)c1 (10 µM)	-0.0408	112% (inactive)
C[C@@H](N)c1ccc(C(=O)Nc2ccnc3[nH]ccc23)cc1 (10 µM)	-0.104	112% (inactive)
